# From PubChem BioAssay (EPA / NIEHS)
# Results filed as inconclusive are left out. The source made the active and inactive calls. The calls were made as follows: active = hit-call score of the fitted dose curve at least 0.9, where 1 is the maximum; inconclusive = response in the unintended direction; inactive = score below 0.9.
# Key:
# [1] = molecular target: human Dual Specificity Protein Phosphatase 3 (DUSP3), DUSP3 (gene 1845) (UniProt P51452); assay: NVS_ENZ_hDUSP3: NovaScreen (NVS) Enzymatic Assay for human Dual Specificity Protein Phosphatase 3 (DUSP3) (AID 2283152);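 also: phosphatase activity of recombinant human DUSP3 on a fluorogenic substrate without cells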
# Chain of human Dual Specificity Protein Phosphatase 3 (DUSP3), DUSP3 (gene 1845) (P51452 whole entry, looked up): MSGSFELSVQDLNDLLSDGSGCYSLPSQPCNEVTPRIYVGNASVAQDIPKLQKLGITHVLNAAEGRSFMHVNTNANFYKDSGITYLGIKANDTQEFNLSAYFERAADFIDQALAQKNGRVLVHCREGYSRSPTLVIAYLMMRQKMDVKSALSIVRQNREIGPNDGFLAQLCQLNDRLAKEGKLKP
# Method in brief: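 Cell-free assay with recombinant human DUSP3 and fluorogenic substrate, read by fluorescence intensity. Primary screen ran duplicate at 25 uM; actives followed up in concentration series; loss of signal versus DMSO scored.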
# [2] = molecular target: human Elastase, ELANE (gene 1991) (UniProt P08246); assay: NVS_ENZ_hElastase: NovaScreen (NVS) Enzymatic Assay for human Elastase (AID 2283153)
# Chain of human Elastase, ELANE (gene 1991) (P08246 whole entry, looked up): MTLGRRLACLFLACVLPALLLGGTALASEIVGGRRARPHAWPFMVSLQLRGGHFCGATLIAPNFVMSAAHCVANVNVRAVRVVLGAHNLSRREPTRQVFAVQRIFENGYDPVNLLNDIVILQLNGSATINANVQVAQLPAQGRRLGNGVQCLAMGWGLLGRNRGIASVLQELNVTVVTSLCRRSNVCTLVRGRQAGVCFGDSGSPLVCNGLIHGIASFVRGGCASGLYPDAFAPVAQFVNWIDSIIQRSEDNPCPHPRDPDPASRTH
# Method in brief: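 Cell-free elastase from human neutrophils, 1.5 h after dosing, activity read by absorbance. Primary screen in duplicate at 25 uM; hits (e.g., 30% inhibition) rerun in singleton concentration-response up to 50 uM, fitted versus DMSO.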
# [3] = molecular target: Glycogen synthase kinase-3 beta (Homo sapiens) (UniProt P49841); assay: NVS_ENZ_hGSK3b: NovaScreen (NVS) Enzymatic Assay for human Glycogen Synthase Kinase-3 beta (GSK3b) (AID 2283165)
# Chain of Glycogen synthase kinase-3 beta (Homo sapiens) (P49841 whole entry, looked up): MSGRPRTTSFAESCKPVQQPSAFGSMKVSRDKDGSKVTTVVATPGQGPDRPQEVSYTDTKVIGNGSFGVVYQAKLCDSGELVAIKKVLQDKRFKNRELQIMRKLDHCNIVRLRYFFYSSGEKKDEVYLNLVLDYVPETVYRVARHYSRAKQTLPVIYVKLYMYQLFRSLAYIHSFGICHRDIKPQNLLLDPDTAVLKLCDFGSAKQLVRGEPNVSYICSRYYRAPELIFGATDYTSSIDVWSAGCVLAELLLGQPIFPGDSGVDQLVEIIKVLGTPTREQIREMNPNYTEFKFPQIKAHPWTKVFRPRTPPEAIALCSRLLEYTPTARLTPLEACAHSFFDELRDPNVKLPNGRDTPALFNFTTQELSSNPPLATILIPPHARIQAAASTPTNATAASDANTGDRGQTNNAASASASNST
# Method in brief: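 Recombinant enzyme with specific fluorescent substrate, 1 h, product separated by electrophoretic mobility shift. Primary duplicate screen at 25 uM; actives (e.g. 30% inhibition) followed in singleton concentration-response to 50 uM. Signal loss fitted versus DMSO.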
# [4] = molecular target: human MAP Kinase-Activated Protein Kinase 2 (MAPKAPK2), MAPKAPK2 (gene 9261) (UniProt P49137); assay: NVS_ENZ_hMAPKAPK2: NovaScreen (NVS) Enzymatic Assay for human MAP Kinase-Activated Protein Kinase 2 (MAPKAPK2) (AID 2283178)
# Method in brief: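 Cell-free recombinant human MAPKAPK2 activity measured by fluorescence with electrophoretic mobility shift separation of substrate and product, 1 hr after dosing. Loss of signal versus DMSO; primary screen at 25 uM, concentration-response up to 50 uM.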
# [5] = molecular target: human Phosphodiesterase 4A1 (PDE4A1), PDE4A (gene 5141) (UniProt P27815); assay: NVS_ENZ_hPDE4A1: NovaScreen (NVS) Enzymatic Assay for human Phosphodiesterase 4A1 (PDE4A1) (AID 2283191)
# Chain of human Phosphodiesterase 4A1 (PDE4A1), PDE4A (gene 5141) (P27815 whole entry, looked up): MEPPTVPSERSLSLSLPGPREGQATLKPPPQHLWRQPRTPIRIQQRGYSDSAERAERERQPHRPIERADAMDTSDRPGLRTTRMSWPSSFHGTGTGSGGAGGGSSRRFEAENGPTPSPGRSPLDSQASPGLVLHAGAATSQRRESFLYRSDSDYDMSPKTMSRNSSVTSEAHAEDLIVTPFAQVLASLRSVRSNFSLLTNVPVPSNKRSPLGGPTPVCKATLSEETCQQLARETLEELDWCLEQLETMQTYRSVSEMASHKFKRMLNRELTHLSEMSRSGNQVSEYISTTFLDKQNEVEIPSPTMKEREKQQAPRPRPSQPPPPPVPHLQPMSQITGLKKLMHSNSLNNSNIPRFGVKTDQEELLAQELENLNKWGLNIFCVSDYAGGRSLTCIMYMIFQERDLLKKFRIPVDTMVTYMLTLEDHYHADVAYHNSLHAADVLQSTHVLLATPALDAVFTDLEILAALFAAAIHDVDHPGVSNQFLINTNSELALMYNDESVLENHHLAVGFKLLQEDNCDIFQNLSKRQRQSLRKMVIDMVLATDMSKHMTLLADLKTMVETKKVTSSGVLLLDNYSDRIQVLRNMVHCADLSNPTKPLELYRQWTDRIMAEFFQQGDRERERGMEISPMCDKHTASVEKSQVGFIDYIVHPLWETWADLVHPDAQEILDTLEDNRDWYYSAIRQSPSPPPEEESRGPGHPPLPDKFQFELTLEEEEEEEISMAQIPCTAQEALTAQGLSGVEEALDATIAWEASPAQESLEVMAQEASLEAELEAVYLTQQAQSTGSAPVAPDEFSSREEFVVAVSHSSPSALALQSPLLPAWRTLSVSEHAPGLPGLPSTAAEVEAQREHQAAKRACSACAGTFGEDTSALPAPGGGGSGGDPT
# Method in brief: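 Cell-free recombinant human PDE4A1 with fluorescent substrate; product separated by electrophoretic mobility shift, 1 h. Screened at 25 uM, then up to 50 uM in concentration-response; loss of signal fitted against DMSO.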
# [6] = molecular target: human Esterase Plasma (ES), BCHE (gene 590) (UniProt P06276); assay: NVS_ENZ_hES: NovaScreen (NVS) Enzymatic Assay for human Esterase Plasma (ES) (AID 2283157)
# Chain of human Esterase Plasma (ES), BCHE (gene 590) (P06276 whole entry, looked up): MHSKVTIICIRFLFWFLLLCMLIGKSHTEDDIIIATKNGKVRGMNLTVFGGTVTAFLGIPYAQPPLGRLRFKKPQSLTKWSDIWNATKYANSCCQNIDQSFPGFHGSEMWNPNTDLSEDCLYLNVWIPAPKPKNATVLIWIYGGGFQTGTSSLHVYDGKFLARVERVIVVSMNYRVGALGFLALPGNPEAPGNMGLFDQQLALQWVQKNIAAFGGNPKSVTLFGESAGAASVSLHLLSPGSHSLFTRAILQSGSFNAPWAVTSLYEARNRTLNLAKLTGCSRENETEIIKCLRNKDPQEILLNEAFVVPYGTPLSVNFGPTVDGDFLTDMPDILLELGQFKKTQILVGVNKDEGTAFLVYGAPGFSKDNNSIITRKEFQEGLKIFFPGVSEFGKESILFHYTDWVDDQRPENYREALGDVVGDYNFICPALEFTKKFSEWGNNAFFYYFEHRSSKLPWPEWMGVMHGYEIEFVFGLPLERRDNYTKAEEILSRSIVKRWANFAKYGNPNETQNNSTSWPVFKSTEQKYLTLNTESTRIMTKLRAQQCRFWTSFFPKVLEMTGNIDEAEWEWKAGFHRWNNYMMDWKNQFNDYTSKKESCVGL
# Method in brief: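 Cell-free enzyme assay using esterase extracted from human plasma; colorimetric absorbance read 0.25 hour after dosing. Single-concentration duplicate screen at 25 uM, then concentration-response up to 50 uM; loss of signal scored against DMSO baseline.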
# [7] = molecular target: human Matrix Metalloproteinase-9 (MMP9), MMP9 (gene 4318) (UniProt P14780); assay: NVS_ENZ_hMMP9: NovaScreen (NVS) Enzymatic Assay for human Matrix Metalloproteinase-9 (MMP9) (AID 2283190);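 also: cell-free recombinant MMP9 protease activity read by fluorescent substrate signal; active means inhibition seen as loss of fluorescence signal versus DMSO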
# Method in brief: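 Extracted enzyme, fluorescent substrate, 1 h post-dose read. Single conc 25 uM in duplicate, then concentration series for actives. Activity = signal loss relative to DMSO negative control.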
# [8] = molecular target: human Phosphodiesterase 5 (PDE5), PDE5A (gene 8654) (UniProt O76074); assay: NVS_ENZ_hPDE5: NovaScreen (NVS) Enzymatic Assay for human Phosphodiesterase 5 (PDE5) (AID 2283194)
# Method in brief: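 Recombinant human PDE5 with specific substrate, read 1 h after dosing by fluorescence with electrophoretic mobility-shift separation of substrate and product. Initial single-concentration duplicate screen at 25 uM, actives followed in concentration series; loss of activity versus DMSO.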
# [9] = molecular target: human Insulin Receptor (InsR), INSR (gene 3643) (UniProt P06213); assay: NVS_ENZ_hInsR: NovaScreen (NVS) Enzymatic Assay for human Insulin Receptor (InsR) (AID 2283168)
# Chain of human Insulin Receptor (InsR), INSR (gene 3643) (P06213 whole entry, looked up): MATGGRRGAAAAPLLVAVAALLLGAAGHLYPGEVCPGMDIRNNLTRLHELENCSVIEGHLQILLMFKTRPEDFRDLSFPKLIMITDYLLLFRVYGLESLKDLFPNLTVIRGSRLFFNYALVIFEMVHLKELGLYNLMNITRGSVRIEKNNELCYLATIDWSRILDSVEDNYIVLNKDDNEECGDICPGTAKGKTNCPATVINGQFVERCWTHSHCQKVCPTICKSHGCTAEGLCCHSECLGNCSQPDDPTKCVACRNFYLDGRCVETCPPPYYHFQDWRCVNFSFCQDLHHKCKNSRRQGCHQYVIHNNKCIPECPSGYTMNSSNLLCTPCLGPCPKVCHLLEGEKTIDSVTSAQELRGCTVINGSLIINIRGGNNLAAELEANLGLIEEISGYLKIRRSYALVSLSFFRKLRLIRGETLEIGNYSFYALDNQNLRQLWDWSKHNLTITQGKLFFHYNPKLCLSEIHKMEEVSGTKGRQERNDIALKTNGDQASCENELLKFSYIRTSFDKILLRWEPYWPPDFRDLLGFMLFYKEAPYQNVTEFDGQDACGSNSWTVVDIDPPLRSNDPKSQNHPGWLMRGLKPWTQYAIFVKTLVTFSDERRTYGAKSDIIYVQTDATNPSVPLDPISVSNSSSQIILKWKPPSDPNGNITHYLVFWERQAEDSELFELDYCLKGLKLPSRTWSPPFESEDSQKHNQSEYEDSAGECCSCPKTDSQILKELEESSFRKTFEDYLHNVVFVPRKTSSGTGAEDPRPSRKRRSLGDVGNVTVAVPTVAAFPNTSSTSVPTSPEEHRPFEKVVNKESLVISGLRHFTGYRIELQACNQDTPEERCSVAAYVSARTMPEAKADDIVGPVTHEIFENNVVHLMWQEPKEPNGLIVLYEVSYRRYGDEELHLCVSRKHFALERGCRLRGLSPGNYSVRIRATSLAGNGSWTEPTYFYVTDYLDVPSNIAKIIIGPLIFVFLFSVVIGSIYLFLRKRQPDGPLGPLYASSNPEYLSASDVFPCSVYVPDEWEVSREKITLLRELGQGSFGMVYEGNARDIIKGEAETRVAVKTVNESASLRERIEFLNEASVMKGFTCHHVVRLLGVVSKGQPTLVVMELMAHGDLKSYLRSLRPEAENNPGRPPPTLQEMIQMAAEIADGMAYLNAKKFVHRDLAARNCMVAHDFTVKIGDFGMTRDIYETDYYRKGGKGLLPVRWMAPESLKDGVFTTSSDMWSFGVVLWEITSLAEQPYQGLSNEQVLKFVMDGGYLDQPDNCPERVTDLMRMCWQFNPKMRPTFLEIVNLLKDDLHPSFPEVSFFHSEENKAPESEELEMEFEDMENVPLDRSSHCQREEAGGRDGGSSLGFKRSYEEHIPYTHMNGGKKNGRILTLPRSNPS
# Method in brief: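 Fluorescent substrate phosphorylation by recombinant kinase, product resolved by electrophoretic mobility shift, read 1 h after dosing. Screened in duplicate at 25 uM; hits (e.g., 30% inhibition) run in concentration-response to 50 uM; DMSO as baseline.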
# [10] = molecular target: human c-Jun N-terminal Kinases (JNK2), MAPK9 (gene 5601) (UniProt P45984); assay: NVS_ENZ_hJNK2: NovaScreen (NVS) Enzymatic Assay for human c-Jun N-terminal Kinases (JNK2) (AID 2283171)
# Method in brief: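 Cell-free recombinant human JNK2 activity assay; fluorescent substrate and product separated by electrophoretic mobility shift, read 1 h after dosing. Primary duplicate screen at 25 uM; actives run in concentration-response up to 50 uM, relative to DMSO.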
# [11] = molecular target: Mitogen-activated protein kinase 3 (Homo sapiens) (UniProt P27361); assay: NVS_ENZ_hMAPK3: NovaScreen (NVS) Enzymatic Assay for human Mitogen-Activated Protein Kinase 3 (MAPK 3) (AID 2283177)
# Chain of Mitogen-activated protein kinase 3 (Homo sapiens) (P27361 whole entry, looked up): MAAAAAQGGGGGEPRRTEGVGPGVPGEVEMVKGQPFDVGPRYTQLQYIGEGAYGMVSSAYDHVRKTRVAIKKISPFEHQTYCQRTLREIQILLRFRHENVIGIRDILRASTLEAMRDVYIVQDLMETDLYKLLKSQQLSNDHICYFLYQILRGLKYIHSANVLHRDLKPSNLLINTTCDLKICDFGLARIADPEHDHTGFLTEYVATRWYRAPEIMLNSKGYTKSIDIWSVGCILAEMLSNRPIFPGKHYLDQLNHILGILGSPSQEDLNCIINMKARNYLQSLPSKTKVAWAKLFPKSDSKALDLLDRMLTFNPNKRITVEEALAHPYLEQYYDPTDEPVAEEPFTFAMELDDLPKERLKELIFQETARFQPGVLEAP
# Method in brief: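 Cell-free enzymatic assay with recombinant protein and specific substrate; fluorescence and electrophoretic mobility shift read-out 1 h after dosing. Primary screen duplicate at 25 uM; actives then run in concentration-response up to 50 uM, loss of signal versus DMSO.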
# [12] = molecular target: cAMP-dependent protein kinase catalytic subunit alpha (Homo sapiens) (UniProt P17612); assay: NVS_ENZ_hPKA: NovaScreen (NVS) Enzymatic Assay for human Protein Kinase A (PKA) (AID 2283192)
# Method in brief: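 Recombinant human PKA with specific fluorescent substrate, product separated by electrophoretic mobility shift, read 1 h after dosing. Primary screen at 25 uM in duplicate; actives then run in concentration-response up to 50 uM, activity relative to DMSO.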
# [13] = molecular target: Histone deacetylase 3 (Homo sapiens) (UniProt O15379); assay: NVS_ENZ_hHDAC3: NovaScreen (NVS) Enzymatic Assay for human Histone Deacetylase 3 (HDAC3) (AID 2283163)
# Method in brief: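 Recombinant human HDAC3 with fluorescent substrate, 1 h after dosing; product separated from substrate by electrophoretic mobility shift and read by fluorescence. Primary screen at 25 uM in duplicate; actives (e.g. ≥30% inhibition) retested in concentration-response up to 50 uM.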
# [14] = molecular target: human Janus Kinase 2 (Jak2), JAK2 (gene 3717) (UniProt O60674); assay: NVS_ENZ_hJak2: NovaScreen (NVS) Enzymatic Assay for human Janus Kinase 2 (Jak2) (AID 2283169)
# Method in brief: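 Cell-free recombinant human JAK2 enzyme activity assay, fluorescence/electrophoretic mobility shift read 1 h after dosing. Screened in duplicate at 25 uM, then concentration-response up to 50 uM; activity as signal loss relative to DMSO.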
# [15] = molecular target: Collagenase 3 (Homo sapiens) (UniProt P45452); assay: NVS_ENZ_hMMP13: NovaScreen (NVS) Enzymatic Assay for human Matrix Metalloproteinase-13 (MMP13) (AID 2283182)
# Method in brief: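 Recombinant MMP13 cleaving fluorescent substrate, cell-free, measured 1 h after dosing. Primary duplicate screen at 25 uM; actives tested in concentration-response up to 50 uM; loss of signal relative to DMSO.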
# [16] = molecular target: human Matrix Metalloproteinase-7 (MMP7), MMP7 (gene 4316) (UniProt P09237); assay: NVS_ENZ_hMMP7: NovaScreen (NVS) Enzymatic Assay for human Matrix Metalloproteinase-7 (MMP7) (AID 2283183)
# Method in brief: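 Cell-free fluorescence enzymatic assay read 1 h after compound addition, activity loss analyzed against DMSO. Primary duplicate testing at 25 uM; compounds meeting threshold rerun in singleton concentration-response up to 50 uM.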
# [17] = molecular target: human Matrix Metalloproteinase-2 (MMP2), MMP2 (gene 4313) (UniProt P08253); assay: NVS_ENZ_hMMP2: NovaScreen (NVS) Enzymatic Assay for human Matrix Metalloproteinase-2 (MMP2) (AID 2283184)
# Chain of human Matrix Metalloproteinase-2 (MMP2), MMP2 (gene 4313) (P08253 whole entry, looked up): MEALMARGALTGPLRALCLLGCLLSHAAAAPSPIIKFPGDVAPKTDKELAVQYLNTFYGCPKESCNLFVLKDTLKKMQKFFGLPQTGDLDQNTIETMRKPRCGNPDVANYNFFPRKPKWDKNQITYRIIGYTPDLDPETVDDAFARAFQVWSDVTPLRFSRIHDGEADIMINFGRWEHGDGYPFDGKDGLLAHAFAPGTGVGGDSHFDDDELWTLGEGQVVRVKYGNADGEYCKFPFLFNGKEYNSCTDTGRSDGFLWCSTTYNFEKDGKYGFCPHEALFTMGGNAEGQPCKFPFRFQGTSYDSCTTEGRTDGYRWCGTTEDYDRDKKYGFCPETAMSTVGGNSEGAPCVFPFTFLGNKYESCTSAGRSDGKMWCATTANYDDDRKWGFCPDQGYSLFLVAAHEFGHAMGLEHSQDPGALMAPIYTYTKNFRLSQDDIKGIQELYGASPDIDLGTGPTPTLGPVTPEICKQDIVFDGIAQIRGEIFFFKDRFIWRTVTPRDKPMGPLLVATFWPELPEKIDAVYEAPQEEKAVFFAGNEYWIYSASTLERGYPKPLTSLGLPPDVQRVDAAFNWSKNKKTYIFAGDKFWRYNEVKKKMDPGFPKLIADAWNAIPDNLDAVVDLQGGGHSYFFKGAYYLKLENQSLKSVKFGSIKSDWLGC
# Method in brief: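 Cell-free recombinant MMP2 activity with a fluorescent substrate, read 1 h after dosing. Primary screen in duplicate at 25 uM; actives then run in concentration series; loss of signal fitted versus DMSO.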
# [18] = molecular target: human Ephrin type-A Receptor 1 (EphA1), EPHA1 (gene 2041) (UniProt P21709); assay: NVS_ENZ_hEphA1: NovaScreen (NVS) Enzymatic Assay for human Ephrin type-A Receptor 1 (EphA1) (AID 2283158);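 also: activity is signal loss versus DMSO meaning EphA1 kinase inhibition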
# Method in brief: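 Cell-free enzymatic assay with recombinant EphA1 and fluorescent substrate; product separated by electrophoretic mobility shift, fluorescence intensity read 1 hour after dosing. Loss of signal versus DMSO baseline; primary duplicate screen at 25 uM, actives followed to 50 uM top concentration.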
smiles,measurement,setting,value
CN1C(=O)N(c2ccccc2Br)Cc2cnc(Nc3ccc4c(c3)OCC(CO)O4)nc21 (stereo unspecified),AC50,[1],8 µM (active)
same,AC50,[2],17 µM (active)
same,AC50,[3],7.73 µM (active)
same,outcome,[4],inactive
same,AC50,[5],6.38 µM (active)
CN(C)C(=O)C1(N2CCCCC2)CCN(CC[C@@]2(c3ccc(Cl)c(Cl)c3)CN(C(=O)c3ccccc3)CCO2)CC1,AC50,[2],19 µM (active)
same,AC50,[6],17.5 µM (active)
same,outcome,[7],inactive
same,outcome,[8],inactive
O=C(O)c1ccccc1-n1cc(C(=O)O)c(=O)c2cc(Nc3c(F)cc(F)cc3Cl)c(Cl)cc21,AC50,[2],18.4 µM (active)
same,outcome,[3],inactive
COc1cc(C(=O)NC2CCN(C)CC2)ccc1Nc1ncc2c(n1)N(C1CCCC1)CC(F)(F)C(=O)N2C,outcome,[6],inactive
same,AC50,[9],0.00746 µM (active)
same,outcome,[10],inactive
same,outcome,[11],inactive
same,AC50,[5],9.1 µM (active)
same,AC50,[12],6.04 µM (active)
same,AC50,[8],0.00376 µM (active)
O=C1CCC(C2CCCCC2)CC1,AC50,[1],22.2 µM (active)
same,AC50,[2],10 µM (active)
CCCCCCCCCCCO,AC50,[2],27.4 µM (active)
c1ccc(C[n+]2cccc3ccccc32)cc1,outcome,[6],inactive
same,outcome,[13],inactive
CC(C)(C)c1csc(-c2cc3cc(OCc4ccccc4CC(=O)O)ccc3o2)n1,AC50,[2],12.5 µM (active)
same,AC50,[14],0.00515 µM (active)
same,outcome,[11],inactive
same,outcome,[8],inactive
CO[C@H]1/C=C/O[C@@]2(C)Oc3c(C)c(O)c4c(O)c(c(/C=N/N5CCN(C)CC5)c(O)c4c3C2=O)NC(=O)/C(C)=C\C=C\[C@H](C)[C@H](O)[C@@H](C)[C@@H](O)[C@@H](C)[C@H](OC(C)=O)[C@@H]1C,AC50,[1],7.6 µM (active)
same,outcome,[15],inactive
same,outcome,[16],inactive
same,outcome,[17],inactive
O=C1O[C@H]([C@@H](O)CO)C(O)=C1O,outcome,[2],inactive
same,outcome,[18],inactive
same,outcome,[9],inactive
OC12N=C(c3ccccc3)SC1Cc1cc(Cl)ccc12 (stereo unspecified),AC50,[1],4.92 µM (active)
same,outcome,[3],inactive
Clc1cc(Cl)c2c(c1)N=C1CCCCCN1C2,AC50,[6],13.7 µM (active)
same,outcome,[18],inactive
same,outcome,[3],inactive
same,outcome,[5],inactive
same,outcome,[8],inactive
Cc1c2ccccc2c(C)c2c1ccc1ccccc12,outcome,[1],inactive
same,AC50,[2],14.3 µM (active)
same,outcome,[6],inactive
same,outcome,[15],inactive
CCN(Cc1cccc(S(=O)(=O)O)c1)c1ccc(C(=C2C=CC(=[N+](CC)Cc3cccc(S(=O)(=O)O)c3)C=C2)c2ccccc2S(=O)(=O)[O-])cc1,AC50,[1],12.5 µM (active)
same,AC50,[2],3.18 µM (active)
same,AC50,[14],12.4 µM (active)
same,AC50,[17],10.3 µM (active)
O=C(Nc1ccc(Cl)cc1)Nc1ccc(Cl)c(Cl)c1,outcome,[1],inactive
same,outcome,[5],inactive
